# According to PubChem BioAssay (EPA / NIEHS):
# The source made the active and inactive calls. The calls were made as follows: active = hit-call score of the fitted dose curve at least 0.9, where 1 is the maximum; inactive = score below 0.9.
# How the values were obtained:
# [1] = molecular target: CCAAT/enhancer-binding protein beta (Homo sapiens) (UniProt P17676); test: ATG_C_EBP_CIS: Attagene CIS-FACTORIAL HepG2 Assay for human CCAAT/Enhancer Binding Protein (C/EBP) beta (AID 2282927); details: HepG2 Attagene cis-factorial transcription factor reporter; actives raise or lower the signal
# Sequence of CCAAT/enhancer-binding protein beta (Homo sapiens) (P17676 whole entry, looked up): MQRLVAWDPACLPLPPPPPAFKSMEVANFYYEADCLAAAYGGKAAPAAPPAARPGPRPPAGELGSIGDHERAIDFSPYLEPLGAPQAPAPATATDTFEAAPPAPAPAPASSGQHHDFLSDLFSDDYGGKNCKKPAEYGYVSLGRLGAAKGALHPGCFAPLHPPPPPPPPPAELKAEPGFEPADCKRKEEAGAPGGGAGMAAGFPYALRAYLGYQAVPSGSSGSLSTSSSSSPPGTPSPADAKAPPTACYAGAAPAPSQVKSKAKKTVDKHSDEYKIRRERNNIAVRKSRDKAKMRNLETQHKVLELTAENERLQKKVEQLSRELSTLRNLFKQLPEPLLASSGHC
# Procedure, shortened: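 Endogenous transcription factor activity in human liver HepG2 cells is inferred from induction of a CEBPB-linked reporter mRNA. Exposure lasts 24 h; activity is fitted in both directions relative to DMSO.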
# [2] = ATG_CMV_CIS: Attagene CIS-FACTORIAL HepG2 Assay for human CMV (Internal Marker) (AID 2282928); details: HepG2 CMV promoter reporter, transcription factor profiling; actives raise or lower the signal;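 also: endpoint acts as a background internal control marker rather than a target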
# Procedure, shortened: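 Endogenous transcription factor activity read in HepG2 via transfected cis-promoter reporter units. After 24 h dosing, reporter mRNA measured by RT-PCR/capillary electrophoresis; gain or loss of signal fit relative to DMSO.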
# [3] = ATG_AP_2_CIS: Attagene CIS-FACTORIAL HepG2 Assay for human Activator Protein 2 (AP-2) (AID 2282932); details: HepG2 AP-2 cis-reporter, Attagene transcription factor profiling; actives raise or lower the signal
# Procedure, shortened: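 Step one: transient transfection of HepG2 with reporter transcription units. Step two: 24 h chemical exposure. Step three: RNA extraction, RT-PCR, labelled fragment analysis by capillary electrophoresis; DMSO serves as baseline.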
# [4] = ATG_BRE_CIS: Attagene CIS-FACTORIAL HepG2 Assay for human Bone Morphogenetic Protein (BMP) Response Element (BRE) (AID 2282933); details: HepG2 BMP response element reporter, Attagene transcription factor profiling; actives raise or lower the signal
# Procedure, shortened: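 After a 24 h chemical treatment, transiently transfected HepG2 cells were lysed for RNA; reporter transcripts were quantified by fluorescent RT-PCR and capillary electrophoresis, normalised to DMSO.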
# [5] = molecular target: Transcription factor E2F1 (Homo sapiens) (UniProt Q01094); test: ATG_E2F_CIS: Attagene CIS-FACTORIAL HepG2 Assay for human E2F Transcription Factor 1 (AID 2282935); details: HepG2 Attagene cis-reporter, E2F reporter RNA transcripts; actives raise or lower the signal
# Sequence of Transcription factor E2F1 (Homo sapiens) (Q01094 whole entry, looked up): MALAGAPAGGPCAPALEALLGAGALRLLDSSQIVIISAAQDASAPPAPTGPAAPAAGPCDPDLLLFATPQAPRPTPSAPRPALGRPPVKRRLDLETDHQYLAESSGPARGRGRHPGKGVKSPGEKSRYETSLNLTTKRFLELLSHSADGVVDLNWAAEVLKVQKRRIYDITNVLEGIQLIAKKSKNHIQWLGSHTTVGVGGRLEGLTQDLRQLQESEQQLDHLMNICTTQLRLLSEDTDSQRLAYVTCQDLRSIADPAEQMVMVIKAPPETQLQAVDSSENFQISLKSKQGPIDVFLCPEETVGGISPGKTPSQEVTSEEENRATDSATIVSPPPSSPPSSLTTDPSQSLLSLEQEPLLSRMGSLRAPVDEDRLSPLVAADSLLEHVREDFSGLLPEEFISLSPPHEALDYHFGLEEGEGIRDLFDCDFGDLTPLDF
# Procedure, shortened: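 Total RNA from 24 h-treated, reporter-transfected HepG2 cells undergoes DNase I treatment, oligo(dT) reverse transcription, PCR and 6-FAM primer extension before capillary electrophoresis.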
# [6] = ATG_E_Box_CIS: Attagene CIS-FACTORIAL HepG2 Assay for human Enhancer Box (E-box) (AID 2282936); details: HepG2 E-box cis-reporter transcription, actives raise or lower the signal
# Procedure, shortened: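 DMSO served as negative control and baseline for bidirectional fitting. Human hepatoma HepG2 cells, transiently transfected with cis-reporter constructs, were dosed 24 h; reporter mRNA read by RT-PCR and capillary electrophoresis.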
# [7] = ATG_M_61_CIS: Attagene CIS-FACTORIAL HepG2 Assay for M61 Transcription Factor (Internal Marker) (AID 2282937); details: HepG2 Attagene CIS-FACTORIAL M61 internal marker reporter; actives raise or lower the signal
# Procedure, shortened: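 Multiplexed reporter mRNA assay, HepG2 human hepatoma cells, 24 h treatment. Signal: FAM-labelled, HpaI-digested RT-PCR fragments by CE. Fit: bidirectional, baseline DMSO.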
# [8] = ATG_EGR_CIS: Attagene CIS-FACTORIAL HepG2 Assay for human Early Growth Response 1 (EGR1) (AID 2282938); details: HepG2 Attagene CIS-FACTORIAL EGR reporter mRNA; actives raise or lower the signal
# Procedure, shortened: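 Multiplexed cis-reporter system in human hepatoma HepG2 cells, transiently transfected. Cells are dosed for 24 h; reporter transcripts are amplified, fluorescently tagged and sized by capillary electrophoresis, with DMSO as negative control.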
# [9] = ATG_M_19_CIS: Attagene CIS-FACTORIAL HepG2 Assay for M19 Transcription Factor (Internal Marker) (AID 2282939); details: HepG2 Attagene CIS-FACTORIAL M19 internal marker reporter; actives raise or lower the signal
# Procedure, shortened: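 In this multiplexed cell assay, transiently transfected HepG2 reporter units report endogenous transcription-factor activity; after 24 hours of treatment, labelled reporter cDNA fragments are quantified by capillary electrophoresis and fitted bidirectionally against DMSO.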
# [10] = ATG_FoxO_CIS: Attagene CIS-FACTORIAL HepG2 Assay for human Forkhead box O (FoxO) (AID 2282943); details: HepG2 Attagene cis-reporter, FoxO element, mRNA; actives raise or lower the signal
# Procedure, shortened: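 HepG2, transient MRTU transfection (cis element, endogenous TFs). Dose 24 h. TriZol RNA → oligo(dT) RT → PCR → 6-FAM primer extension → HpaI cut → CE. Gain/loss vs DMSO.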
# [11] = ATG_GATA_CIS: Attagene CIS-FACTORIAL HepG2 Assay for human GATA Binding Protein (AID 2282944); details: HepG2 GATA cis-element reporter, Attagene multiplex mRNA; actives raise or lower the signal
# Procedure, shortened: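 Measures endogenous transcription factor-driven reporter mRNA in HepG2 cells transiently carrying cis-regulated constructs. 24 h dosing; RNA via oligo(dT) reverse transcription, PCR, HpaI digestion, capillary electrophoresis; fitted relative to DMSO.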
# [12] = ATG_GLI_CIS: Attagene CIS-FACTORIAL HepG2 Assay for human Zinc Finger Protein GLI1 (AID 2282945); details: HepG2, Attagene cis-factorial reporter mRNA, GLI element; actives raise or lower the signal
# Procedure, shortened: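 Bidirectional curve fits relative to DMSO, using reporter mRNA levels from RT-PCR plus capillary electrophoresis. Cells were HepG2 transiently carrying cis-regulated reporter constructs, harvested 24 h after dosing.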
# [13] = ATG_ISRE_CIS: Attagene CIS-FACTORIAL HepG2 Assay for human Interferon Regulatory Factor 1 (IRF1) binding to an Interferon-Stimulated Response Element (ISRE) (AID 2282948); details: HepG2 ISRE cis-reporter (Attagene), mRNA transcription readout; actives raise or lower the signal
# Procedure, shortened: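 Transfected HepG2 (multiple reporter transcription units, cis elements) dosed 24 h. RNA → oligo(dT) RT → PCR → 6-FAM primer extension → HpaI → CE. DMSO = negative control/baseline.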
# [14] = ATG_M_32_CIS: Attagene CIS-FACTORIAL HepG2 Assay for M32 Transcription Factor (Internal Marker) (AID 2282949); details: HepG2 Attagene cis-factorial M32 reporter, mRNA; actives raise or lower the signal;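 also: background control marker of the multiplexed CIS panel rather than a real target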
# Procedure, shortened: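 Internal background marker read-out: RT-PCR/capillary electrophoresis fluorescence of reporter transcripts from transiently transfected HepG2 cells after 24 h chemical exposure. Activity fitted bidirectionally relative to DMSO negative control.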
# [15] = ATG_M_06_CIS: Attagene CIS-FACTORIAL HepG2 Assay for M06 Transcription Factor (Internal Marker) (AID 2282950); details: HepG2 Attagene CIS-FACTORIAL M06 internal marker reporter; actives raise or lower the signal
# Procedure, shortened: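 One of many multiplexed endpoints: HepG2 reporter mRNA after 24 h dosing, detected by RT-PCR and capillary electrophoresis fluorescence; gain or loss of signal analysed against DMSO.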
# [16] = ATG_MRE_CIS: Attagene CIS-FACTORIAL HepG2 Assay for human Metal Responsive Element (MRE) (AID 2282954); details: HepG2 MRE cis-reporter transcription, Attagene multiplex; actives raise or lower the signal
# Procedure, shortened: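 After a 24 h chemical exposure, transiently transfected HepG2 cells yield RNA whose reporter sequences are amplified, FAM-labelled and sized by capillary electrophoresis. Curves are fitted bidirectionally relative to DMSO.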
# [17] = ATG_PXRE_CIS: Attagene CIS-FACTORIAL HepG2 Assay for human Pregnane X Receptor Element (PXRE) (AID 2282957); details: HepG2 Attagene CIS-FACTORIAL PXRE reporter, mRNA; actives raise or lower the signal
# Procedure, shortened: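 Cells: HepG2, transiently transfected reporter units under cis promoter control. Exposure: 24 h. Detection: reporter mRNA via RT-PCR/CE fluorescence; bidirectional fitting, DMSO-referenced.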
# [18] = ATG_Sox_CIS: Attagene CIS-FACTORIAL HepG2 Assay for human SRY-box transcription factor (SOX) (AID 2282960); details: HepG2 Attagene cis-factorial SOX reporter, mRNA; actives raise or lower the signal
# Procedure, shortened: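 Fluorescence-labelled cDNA fragments from reporter transcripts, sized by CE, give the signal. Cells: HepG2, transiently transfected with cis-regulated reporter units. Exposure 24 h; DMSO negative control; bidirectional curve fitting.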
# [19] = molecular target: Transcription factor Sp1 (Homo sapiens) (UniProt P08047); test: ATG_Sp1_CIS: Attagene CIS-FACTORIAL HepG2 Assay for human Specificity Protein 1 (Sp1) (AID 2282961); details: HepG2 Sp1 cis-reporter transcription, actives raise or lower the signal
# Sequence of Transcription factor Sp1 (Homo sapiens) (P08047 whole entry, looked up): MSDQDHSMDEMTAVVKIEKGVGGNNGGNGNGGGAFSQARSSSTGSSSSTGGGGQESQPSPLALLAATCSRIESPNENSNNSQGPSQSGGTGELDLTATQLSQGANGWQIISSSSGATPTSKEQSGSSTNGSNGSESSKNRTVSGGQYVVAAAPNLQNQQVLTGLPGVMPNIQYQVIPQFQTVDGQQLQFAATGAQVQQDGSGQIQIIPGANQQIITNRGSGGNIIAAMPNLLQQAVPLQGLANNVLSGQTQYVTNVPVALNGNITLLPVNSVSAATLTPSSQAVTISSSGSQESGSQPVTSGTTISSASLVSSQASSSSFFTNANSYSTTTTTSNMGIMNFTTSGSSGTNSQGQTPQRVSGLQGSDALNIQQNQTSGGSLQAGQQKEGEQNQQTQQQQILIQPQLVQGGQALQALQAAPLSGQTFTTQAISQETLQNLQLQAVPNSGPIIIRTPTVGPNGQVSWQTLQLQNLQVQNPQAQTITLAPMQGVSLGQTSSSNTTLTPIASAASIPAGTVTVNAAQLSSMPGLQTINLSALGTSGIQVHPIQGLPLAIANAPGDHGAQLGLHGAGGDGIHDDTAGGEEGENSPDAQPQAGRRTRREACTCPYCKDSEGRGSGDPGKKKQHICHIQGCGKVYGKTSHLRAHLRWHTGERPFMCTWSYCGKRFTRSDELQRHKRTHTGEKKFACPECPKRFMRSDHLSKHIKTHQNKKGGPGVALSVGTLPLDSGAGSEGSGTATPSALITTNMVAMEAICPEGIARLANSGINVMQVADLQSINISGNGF
# Procedure, shortened: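 Chemicals are dosed onto HepG2 cells transfected with multiple cis-promoter reporter constructs, and after 24 h reporter RNA is reverse-transcribed, PCR-amplified and resolved by capillary electrophoresis for fluorescence quantitation; activity is scored up or down against DMSO.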
# [20] = ATG_SREBP_CIS: Attagene CIS-FACTORIAL HepG2 Assay for human Sterol Regulatory Element Binding (SREBP) (AID 2282962); details: HepG2 Attagene cis-factorial SREBP reporter, mRNA; actives raise or lower the signal
# Procedure, shortened: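 Transfected HepG2 (cis-regulated reporter library, endogenous TFs) → compound 24 h → total RNA → oligo(dT) RT → reporter-specific PCR → FAM primer extension, HpaI cut → CE fluorescence. Fit bidirectional vs DMSO.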
smiles,measurement,setting,value
COc1cccc(OC)c1C(=O)O,outcome,[1],inactive
same,outcome,[2],inactive
same,outcome,[3],inactive
same,outcome,[4],inactive
same,outcome,[5],inactive
same,outcome,[6],inactive
same,outcome,[7],inactive
same,outcome,[8],inactive
same,outcome,[9],inactive
same,outcome,[10],inactive
same,outcome,[11],inactive
same,outcome,[12],inactive
same,outcome,[13],inactive
same,outcome,[14],inactive
same,outcome,[15],inactive
same,outcome,[16],inactive
same,outcome,[17],inactive
same,outcome,[18],inactive
same,outcome,[19],inactive
same,outcome,[20],inactive
Oc1cccc2ccccc12,outcome,[1],inactive
same,AC50,[2],100 µM (active)
same,outcome,[3],inactive
same,outcome,[4],inactive
same,outcome,[5],inactive
same,outcome,[6],inactive
same,outcome,[7],inactive
same,outcome,[8],inactive
same,outcome,[9],inactive
same,outcome,[10],inactive
same,outcome,[11],inactive
same,outcome,[12],inactive
same,outcome,[13],inactive
same,outcome,[14],inactive
same,outcome,[15],inactive
same,outcome,[16],inactive
same,AC50,[17],5.66 µM (active)
same,outcome,[18],inactive
same,outcome,[19],inactive
same,outcome,[20],inactive
O=C1NC(=O)C2CC=CCC12 (stereo not given),outcome,[1],inactive
same,outcome,[2],inactive
same,outcome,[3],inactive
same,outcome,[4],inactive
same,outcome,[5],inactive
same,outcome,[6],inactive
same,outcome,[7],inactive
same,outcome,[8],inactive
same,outcome,[9],inactive
same,outcome,[10],inactive
same,outcome,[11],inactive
same,outcome,[12],inactive
same,outcome,[13],inactive
same,outcome,[14],inactive
same,outcome,[15],inactive
same,outcome,[16],inactive
same,outcome,[17],inactive
same,outcome,[18],inactive
same,outcome,[19],inactive
same,outcome,[20],inactive
NC(N)=Nc1nc(CSCCC(N)=NS(N)(=O)=O)cs1,outcome,[1],inactive
same,outcome,[2],inactive
same,outcome,[3],inactive
same,outcome,[4],inactive
same,outcome,[5],inactive
same,outcome,[6],inactive
same,outcome,[7],inactive
same,outcome,[8],inactive
same,AC50,[9],153 µM (active)
same,outcome,[10],inactive
same,outcome,[11],inactive
same,outcome,[12],inactive
same,outcome,[13],inactive
same,outcome,[14],inactive
same,outcome,[15],inactive
same,outcome,[16],inactive
same,outcome,[17],inactive
same,outcome,[18],inactive
same,outcome,[19],inactive
same,outcome,[20],inactive
COCCCN,outcome,[1],inactive
same,outcome,[2],inactive
same,outcome,[3],inactive
same,outcome,[4],inactive
same,outcome,[5],inactive
same,outcome,[6],inactive
same,outcome,[7],inactive
same,outcome,[8],inactive
same,outcome,[9],inactive
same,outcome,[10],inactive
same,outcome,[11],inactive
same,outcome,[12],inactive
same,outcome,[13],inactive
same,outcome,[14],inactive
same,outcome,[15],inactive
same,outcome,[16],inactive
same,outcome,[17],inactive
same,outcome,[18],inactive
same,outcome,[19],inactive
same,outcome,[20],inactive
CC(C)CC(=O)CC(C)CC(C)C (stereo not given),outcome,[1],inactive
same,outcome,[2],inactive
same,outcome,[3],inactive
same,outcome,[4],inactive
same,outcome,[5],inactive
same,outcome,[6],inactive
same,outcome,[7],inactive
same,outcome,[8],inactive
same,outcome,[9],inactive
same,outcome,[10],inactive
same,outcome,[11],inactive
same,outcome,[12],inactive
same,outcome,[13],inactive
same,outcome,[14],inactive
same,outcome,[15],inactive
same,outcome,[16],inactive
same,AC50,[17],29.3 µM (active)
same,outcome,[18],inactive
same,outcome,[19],inactive
same,outcome,[20],inactive
O=C(O)/C=C\C(=O)O,outcome,[1],inactive
same,outcome,[2],inactive
same,outcome,[3],inactive
same,outcome,[4],inactive
same,outcome,[5],inactive
same,outcome,[6],inactive
same,outcome,[7],inactive
same,outcome,[8],inactive
same,outcome,[9],inactive
same,outcome,[10],inactive
same,outcome,[11],inactive
same,outcome,[12],inactive
same,outcome,[13],inactive
same,outcome,[14],inactive
same,outcome,[15],inactive
same,outcome,[16],inactive
same,AC50,[17],41.1 µM (active)
same,outcome,[18],inactive
same,outcome,[19],inactive
same,outcome,[20],inactive
